# Screening results (PubChem)
# Only some compounds are listed: those with a hit (about 2.4% of all), similar ones and a draw of the others.
# D2 ag-1 – activates the human D2 dopamine receptor | P14416 | HEK293 T-REx D2 cells, calcium flux agonist mode | activation, % at 2 µM | hit rate 0.53% among 340,000 | AID 485358;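 active = activation over 3 SD above normal in the single-dose calcium agonist read, cut at about 30% in these data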; also: 0% is about no effect
# Target sequence (P14416 whole entry, looked up): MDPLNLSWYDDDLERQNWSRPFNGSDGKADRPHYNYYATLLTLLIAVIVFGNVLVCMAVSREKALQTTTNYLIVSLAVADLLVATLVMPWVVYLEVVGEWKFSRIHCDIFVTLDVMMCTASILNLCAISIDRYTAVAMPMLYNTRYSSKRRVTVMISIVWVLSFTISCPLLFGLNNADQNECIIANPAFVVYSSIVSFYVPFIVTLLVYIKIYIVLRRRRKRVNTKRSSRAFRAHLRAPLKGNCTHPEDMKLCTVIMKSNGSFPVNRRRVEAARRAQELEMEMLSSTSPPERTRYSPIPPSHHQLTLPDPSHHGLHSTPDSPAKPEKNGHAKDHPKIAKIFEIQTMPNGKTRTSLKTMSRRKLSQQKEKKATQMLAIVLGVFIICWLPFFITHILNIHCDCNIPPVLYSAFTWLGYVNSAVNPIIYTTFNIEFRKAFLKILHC
#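 Tetracycline-induced HEK293 Trex cells with D2 receptor force-coupled to calcium signaling, plated overnight at 30 C and loaded with no-wash calcium dye. Calcium flux read kinetically for 180 s after compound addition; responses flag agonists.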
# D2 antag – D2 dopamine receptor (human) antagonism | HEK293 TREx D2 cells, calcium flux, dopamine EC80 | inhibition, % at 10 µM | hit rate 2% among 340,000 | AID 485344; in the data active = inhibition above about 30%; inactive = below that, where a call was filed; also: 0% is about no effect
#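 Inhibition of EC80 dopamine-driven calcium flux, recorded kinetically, defines activity here; cells are a tetracycline-induced HEK293 T-REx line expressing force-coupled D2.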
# D2 PAM-1 – positively modulates the human D2 dopamine receptor allosterically. P14416. HEK293 T-REx D2, calcium flux, EC20 dopamine potentiation. potentiation, % at 10 µM. hit rate 0.34% among 340,000;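 active = potentiation over 3 SD above the plate norm, cut at about 30% in these data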; also: 0% is about no effect
#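 Tetracycline-induced HEK293 T-REx cells force-coupled to calcium signalling expressed D2; compounds were pin-added after a 10 s baseline, read kinetically 180 s, then an EC20 dopamine challenge followed with a further 180 s calcium read.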
# D2 ag-2 – activates the human D2 dopamine receptor; P14416; DiscoveRx PathHunter D2 beta-arrestin, luminescence, 90 min; 100% = 57 uM dopamine signal; AID 624465; activation, % (concentration not given with the values); hit rate 0.084% among 360,000; in the data active = activation above about 40%; inconclusive = between about 15% and that limit
#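 DiscoveRx PathHunter D2 beta-arrestin cells (2,100/well) attached overnight, then compound-stimulated 90 min at 37 C in HBSS/10 mM HEPES/0.1% Tween-20 buffer; beta-galactosidase complementation read by luminescence after 1 h at ambient temperature. Dopamine 57 uM final (EC100) as control.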
# D2 PAM-2 – human D2 receptor positive allosteric modulation; P14416; DiscoveRx D2 beta-arrestin cells, luminescence, 90 min; 100% = 57 uM dopamine signal; potentiation, % (no concentration beside the values); hit rate 0.23% among 360,000; in the data active = potentiation above about 50%; inconclusive = mostly about 30% to 49%
#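 PathHunter beta-arrestin assay in DiscoveRx D2 cells. Compounds were added with an EC20 of dopamine (50 nM final) for 90 min at 37 deg C. Luminescence was read 1 h after detection reagent, with 57 uM dopamine as the EC100 control.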
# * marks the source's active call; other numbers are inactive results; ? = inconclusive; nt = no result shown.
SMILES,D2 ag-1,D2 antag,D2 PAM-1,D2 ag-2,D2 PAM-2
CC(=O)N1CCCc2cc(S(=O)(=O)NC(C(=O)NCc3ccc(C)cc3)C(C)C)ccc21 (stereo unspecified),1,-4,46*,-3,-8
COc1cc(OC)c(NC(=O)C2CCN(S(=O)(=O)c3ccc4c(c3)oc(=O)n4C)CC2)cc1Cl,0,nt,-10,nt,nt
Cc1ccccc1CN(C)CC(=O)Nc1ccccc1Oc1ccccc1,3,43*,15,-9,-8
CN(C)C(=O)c1ccc(NC(=O)Cn2nnnc2-c2ccccc2F)cc1,nt,nt,6,nt,nt
COc1cc(-c2csc(C)n2)ccc1O,1,0,-8,-1,-16
O=c1[nH]nc(CNc2ccc(C(F)(F)F)cc2)c2ccccc12,1,0,7,6,1
O=C(NCC1c2ccccc2CCN1C(=O)CN1C(=O)c2ccccc2C1=O)C1CCCCC1 (stereo unspecified),0,30*,-5,-2,-10
CC(C)NC(=O)CN1C(=O)c2cccnc2Sc2ccccc21,2,nt,7,nt,nt
CCCNS(=O)(=O)c1ccc(OCC(=O)NCCCOC)cc1,1,30*,-14,1,-3
COc1ccc(N2CCN(CCCNC(=O)C3CCCN(S(=O)(=O)c4cnc[nH]4)C3)CC2)cc1 (stereo unspecified),-1,-2,34*,-4,-10
CCOc1ccc(N=C2C(=O)Nc3ccc(C)c(Br)c32)cc1,1,42*,-3,-17,-32
CS(=O)(=O)c1ccccc1-c1nnc(-c2ccc(Cl)cc2)o1,0,19,-2,0,-4
C=CCc1cc(Cl)ccc1OCCOCCNCCOC,1,4,-20,-3,-16
O=C(c1cc(S(=O)(=O)N2CCOCC2)ccc1Cl)N1CCN(c2ccccn2)CC1,0,-3,-7,3,1
CC1(c2ccc3noc(-c4ccc(F)cc4)c3c2)OCCO1,1,-8,-6,?,60*
NC(=O)c1ccc(NC(=O)CN2CCN(c3ccc(Cl)cc3)CC2)cc1,nt,nt,6,-4,-2
c1ccc(N2CCN(Cc3ccc4c(c3)OCO4)CC2)nc1,nt,nt,nt,65*,91*
C/C(=N\NC(=O)c1c[nH]c2ccccc12)c1ccc(C)s1,-1,2,17,-2,-12
CCCn1c(=O)c2sccc2n2c(CCCC(=O)Nc3cccc(CC)c3)nnc12,1,nt,-5,nt,nt
Cn1c(=O)oc2cc(S(=O)(=O)N3CCC4(CC3)OCCO4)ccc21,2,4,-1,0,2
Cc1ccc(Cl)cc1S(=O)(=O)N1CCC(C(=O)NC2CCN(Cc3ccccc3)CC2)CC1,3,31*,-22,-3,-16
C=CCN=C1S/C(=C/c2ccc([N+](=O)[O-])cc2)C(=O)N1CC=C,-1,5,2,1,-5
N#CC1=C(N)N2C(=C(C#N)C1c1cccc(Br)c1)Nc1ccccc12 (stereo unspecified),11,39*,-7,5,5
CCc1cccc(N=c2c([N+](=O)[O-])nn(-c3ccc4c(c3)OCCO4)n2O)c1,-2,7,0,?,?
COc1ccc(OC)c(NC(=O)c2cn(CC(C)C)c(=O)c3cc(OC)c(OC)cc23)c1,0,nt,6,nt,nt
SMILES,D2 ag-1,D2 antag,D2 PAM-1,D2 ag-2,D2 PAM-2
Nc1ccc2nc3c(=O)n(CCc4ccccc4)c(=O)[nH]c3nc2c1,95*,-45,-11,6,27
COc1ccc([C@H]2[C@H](C(=O)C(C)(C)C)N3N=Cc4ccccc4C3[C@]23N=C(c2ccccc2)OC3=O)cc1OC (stereo partly specified),1,24,-1,7,58*
CC(=O)N1CCCc2cc(S(=O)(=O)N3CCC(C(=O)Nc4cccc(Cl)c4C)CC3)ccc21,0,nt,-8,nt,nt
Cn1c(CN2CCCCC2)nc2cc(NC(=O)c3cccc(Br)c3)ccc21,-1,9,-7,-2,-6
Cc1nc2ccc(C(=O)N3CCCC(CO)(Cc4ccc(F)cc4F)C3)cc2nc1C (stereo unspecified),1,30*,-25,2,-8
COc1ccc(CN2C(=O)C(NC(=O)c3ccccc3C)(C(F)(F)F)N=C2c2ccccc2)cc1 (stereo unspecified),0,nt,-2,nt,nt
COc1ccc(OC)c(CN2CCN(Cc3cccc4ccccc34)CC2)c1,-1,71*,-31,11,-12
CCN1CCN(CC(=O)Nc2ccc(Cl)c(S(=O)(=O)N(C)C)c2)CC1,-1,5,1,-4,-18
COc1ccc(CNC(=O)c2oc3c(c2C)-c2nn(Cc4ccc(Cl)cc4)cc2CC3)cc1,0,nt,-7,nt,nt
CNC(=S)NC1CC2CCC(C1)N2Cc1ccccc1 (stereo unspecified),1,64*,-26,-2,-27
CCOc1ccccc1N1CCN(Cc2ccc(OC)c(OC)c2)CC1,-2,94*,-27,-1,1
Cc1occc1C(=O)Nc1c(F)cc(F)cc1Br,0,34*,-12,3,-9
CCOc1ccc(N2CC(C(=O)NCCc3ccc(S(N)(=O)=O)cc3)CC2=O)cc1 (stereo unspecified),1,38*,14,-2,-6
FC(F)(F)c1nc(-c2ccncc2)ncc1-c1nnnn1-c1ccccc1,0,58*,26,0,-7
Nc1nc2c(s1)CCc1c-2cnn1-c1ccccc1,-2,7,6,40*,8
CCCN(CCC)CCCNC(=O)C(NS(=O)(=O)c1ccc2c(c1)CCC(=O)N2)c1ccccc1 (stereo unspecified),2,45*,0,1,-9
Cc1cccc(NCc2ccc(N(C)C)cc2)n1,0,-16,33*,1,-6
CC(=O)Nc1nonc1-c1nnc(SCc2ccccc2C)n1C,nt,nt,5,nt,nt
COc1cc(-c2coc3c(C(=O)NCc4ccc(OC)c(OC)c4)cccc23)ccc1O,nt,nt,nt,68*,-7
Cc1noc(C)c1C(=O)N1CCC1(C)C(=O)NS(=O)(=O)c1cccc(OC(F)F)c1 (stereo unspecified),nt,nt,nt,-4,-4
CC(C)c1ccc2occ(-c3nn[nH]n3)c(=O)c2c1,1,32*,-4,-4,-2
O=C(Nc1ccccc1)c1cc(-n2cnnc2)ccc1Cl,nt,nt,nt,0,-5
CCOc1ccc(N2CC(C(=O)Nc3cccc(S(=O)(=O)NC4=NCCC4)c3)CC2=O)cc1 (stereo unspecified),0,12,0,-1,-7
COc1ccccc1N1CCN(Cc2cccc(OC)c2OC)CC1,-1,71*,-14,-2,-45
CCCn1c(N)c(NCCN2CCOCC2)c(=O)n(CC(=O)NCc2ccccc2)c1=O,1,33*,3,-3,-1
CCCNCC(O)COc1ccccc1C(=O)CCc1ccccc1 (stereo unspecified),nt,35*,nt,nt,nt
Cn1c(=O)[nH]c(=O)c2c1ncn2CCN1CCOCC1,0,38*,6,-1,-18
